Measurements taken from PubChem BioAssay AID492964 (The Scripps Research Institute Molecular Screening Center, 2010).
The campaign covered roughly 1,800 compounds. About 880 (49%) were called active. Cut-off read from the data, not from the text of the source: active = inhibition above about 55%; inactive = the rest. The set was probably picked from earlier hits. Not all results are given here.

What follows are compounds tested against Orexin/Hypocretin receptor type 1 (Homo sapiens) (UniProt O43613) (assay: HCRTR1 receptor blockers, retested hits – cell-based, HTRF, confirmation (AID 492964;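 note: CHO cells expressing OX1R stimulated with orexin A at about EC80; 0% = agonist challenge alone and 100% = reference antagonist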)). Conditions: OX1R-expressing cells, HTRF antagonist assay; at 6.6 µM; stronger effect = higher value.
Chain of Orexin/Hypocretin receptor type 1 (Homo sapiens) (O43613 whole entry, looked up): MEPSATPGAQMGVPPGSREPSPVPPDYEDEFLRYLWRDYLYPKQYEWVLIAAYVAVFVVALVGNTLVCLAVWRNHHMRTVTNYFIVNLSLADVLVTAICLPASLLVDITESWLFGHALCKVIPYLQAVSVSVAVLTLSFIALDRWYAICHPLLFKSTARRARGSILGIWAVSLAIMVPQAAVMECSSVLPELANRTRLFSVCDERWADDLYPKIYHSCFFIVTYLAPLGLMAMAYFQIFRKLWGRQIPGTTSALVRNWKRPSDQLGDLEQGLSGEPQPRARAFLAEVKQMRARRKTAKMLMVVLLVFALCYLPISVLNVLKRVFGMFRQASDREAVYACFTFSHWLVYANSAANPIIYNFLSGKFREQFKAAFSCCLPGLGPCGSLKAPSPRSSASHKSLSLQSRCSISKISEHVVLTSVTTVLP

SMILES | inhibition
COc1ccc(CCn2c(NCCCN3CCOCC3)nc3c2c(=O)[nH]c(=O)n3C)cc1 | 15.3% (inactive)
CSCCC(NC(=O)c1cc([N+](=O)[O-])cc([N+](=O)[O-])c1)c1nc2ccccc2[nH]1 (stereo unspecified) | 46.4% (inactive)
CCOc1ccc(NC(=O)CCS(=O)(=O)c2cccc3nsnc23)cc1 | 31.9% (inactive)
COc1ccc(N2CC(C(=O)NCCN3C(=O)S/C(=C\c4cccnc4)C3=O)CC2=O)c(OC)c1 (stereo unspecified) | 106% (active)
CC(=O)c1cccc(NC(=O)C2CCCN2S(=O)(=O)c2cccc3nsnc23)c1 (stereo unspecified) | 101% (active)
C/C(N)=C(/C#N)C(=O)COC(=O)c1cc(-c2ccc(C)cc2)nc2ccccc12 | 27.5% (inactive)
Nc1nc(COC(=O)CCC(=O)c2ccc(Cl)cc2)nc(Nc2ccccc2)n1 | 38.7% (inactive)
O=C(NC(Cc1c[nH]c2ccccc12)C(=O)N/N=C/c1ccc(Br)cc1)c1cccs1 (stereo unspecified) | 81.2% (active)
C[n+]1ccccc1C1CCCC/C1=N\Nc1ccc([N+](=O)[O-])cc1[N+](=O)[O-] (stereo unspecified) | 35.2% (inactive)
COc1ccc(N(C)C(=O)CCS(=O)(=O)c2cccc3nsnc23)cc1 | 38.3% (inactive)
O=C(Nc1nnc(-c2ccccc2)o1)c1cc(-c2cccs2)nc2ccccc12 | 75.6% (active)
CCOc1cc(/C=C(\C#N)c2nc(-c3cccs3)c(NC(C)=O)s2)ccc1O | 73.3% (active)
COc1cccc(C(=O)NC(=O)Nc2nc(C)cc(C(F)(F)F)n2)c1 | 57.7% (active)
CC(=O)Oc1ccc(C(C)=O)c2c1OCCO2 | 19.2% (inactive)
O=C(NCc1ccco1)C1CCCN(S(=O)(=O)c2cccc3nonc23)C1 (stereo unspecified) | 16.2% (inactive)
O=C(OC1CCOC1=O)c1ccc(-c2nc3ccccc3s2)s1 (stereo unspecified) | 98.5% (active)
CCOc1ccc(/C=C/C(=O)OCC(=O)c2ccccc2OC)cc1OC | 58.8% (active)
CCn1c(O)c(N=NC2=NC(=O)CS2)c2cc(C)ccc21 | 28.9% (inactive)
N#C/C(=C1\CCCN1)c1nc(-c2ccccc2)cs1 | 94% (active)
COc1ccc2[nH]c(=O)c(CNc3ccc(C)c(C)c3)cc2c1 | 31.3% (inactive)
Cc1cc(C(=O)NC2CCCc3c2cnn3-c2cccc(C)c2C)c(C)o1 (stereo unspecified) | 63.8% (active)
Nc1nc(-c2sc3nc4c(cc3c2N)CCCC4)nc(N2CCOCC2)n1 | 94.8% (active)

SMILES | inhibition
N#CC(=C1SC=CS1)c1nc(-c2ccccc2)cs1 | 92.5% (active)
Cc1cc(C)cc(NC(=O)C2CCCN2S(=O)(=O)c2cccc3cccnc23)c1 (stereo unspecified) | 88.2% (active)
O=C(Nc1cccc2cccnc12)c1cccc(N2C(=O)CCC2=O)c1 | 86.1% (active)
Cc1cccc(NC(=O)Nc2cccc(Oc3c(F)c(F)c(F)c(F)c3F)c2)c1 | 35.4% (inactive)
O=C(CN1C(=O)c2cccc3cccc(c23)C1=O)N1CCCCC1 | 33.8% (inactive)
CCC(=O)N(C)C(c1ccccc1Cl)c1nnnn1-c1c(C)cccc1C (stereo unspecified) | 64% (active)
CCn1c(C)nc2c1C(=O)c1ccccc1C2=O | 69.9% (active)
CC(C)CC[n+]1ccn(C2=C([O-])c3ccccc3C(=O)/C2=N\S(=O)(=O)c2ccccc2)c1 | 51.6% (inactive)
CCn1c(=N)c(C(=O)NCCCOC)cc2c(=O)n3cccc(C)c3nc21 | 47.5% (inactive)
CCn1c(SCC(=O)c2ccc3ccccc3c2)nnc1-c1cccs1 | 81.2% (active)
COc1ccccc1N1CC(C(=O)Nc2ccc(S(=O)(=O)N3CCOCC3)cc2)CC1=O (stereo unspecified) | 16.2% (inactive)
COC(=O)N/N=C/c1c[n+]([O-])c2ccccc2[n+]1[O-] | 69.1% (active)
O=C(Nc1ccccc1Cl)/C(Cl)=C(\Cl)S(=O)c1ccccc1 (stereo unspecified) | 89.9% (active)
O=C(N/N=C/c1c(Cl)[nH]c2ccccc12)c1sc2ccccc2c1Cl | 92.5% (active)
CC(=O)N/N=C/c1cc2c(cc1[N+](=O)[O-])OCO2 | 34.2% (inactive)
Cc1ccc([C@@H]2CC=C(C(=O)O)[C@H](c3cccc(Cl)c3)N2S(=O)(=O)c2ccc(C)cc2)cc1 | 82.8% (active)
Cc1cc(-c2ccc(C)c(S(=O)(=O)NC(C)Cc3ccco3)c2)on1 (stereo unspecified) | 30.2% (inactive)
Nc1ccc2nc3c(=O)[nH]c(=S)[nH]c3nc2c1 | 47.3% (inactive)
Cc1cc(=O)oc(C)c1C(=O)NCCN(C)Cc1ccccc1 | 12.3% (inactive)
COc1cccc(/C=N/Nc2cc(C)nc(-c3ccccc3O)n2)c1O | 92.3% (active)
COc1cccc(/C=N/NC(=O)c2[nH]nc3c2CCc2ccccc2-3)c1O | 55% (active)
NS(=O)(=O)c1ccc(CCNC(=O)c2ccc([N+](=O)[O-])cc2[N+](=O)[O-])cc1 | 84.6% (active)

SMILES | inhibition
C=CCn1c(SCC(=O)Nc2nc3ccccc3s2)nnc1-c1ccccc1O | 76.1% (active)
O=C(O)CCC(=O)Nc1nc2ccc([N+](=O)[O-])cc2s1 | 50.8% (inactive)
CC(=O)Nc1ccc(Nc2c([N+](=O)[O-])cc(S(C)(=O)=O)cc2[N+](=O)[O-])cc1 | 46.9% (inactive)
CC(NC(=O)c1cccc2ccccc12)c1ccc2c(c1)CCCC2 (stereo unspecified) | 64.9% (active)
COc1cc2ccccc2cc1C(=O)Nc1ccc(N2CCOCC2)cc1 | 56.8% (active)
COC(=O)CNC(=O)c1ccc2c(c1)S(=O)(=O)c1ccccc1C2=O | 63% (active)
S=c1[nH]nc(-c2cc(-c3ccccc3)n[nH]2)n1/N=C/c1c2ccccc2cc2ccccc12 | 60% (active)
Cc1oc2c(c1C(=O)N1CCOCC1)C(=O)c1ccccc1C2=O | 78.8% (active)
Cc1ccc2c(c1)nnc1nnc(SCC(=O)O)n12 | 63.9% (active)
COC(=O)c1sccc1NC(=O)CSc1ccccc1NS(=O)(=O)c1cc(Cl)ccc1Cl | 67.1% (active)
O=C(/C=C/c1ccco1)Nc1cccc(-c2nc3ccccc3[nH]2)c1 | 59% (active)
Cc1cccn2c(=O)c3cc(C#N)c(=NC(=O)c4cccnc4)n(CC4CCCO4)c3nc12 (stereo unspecified) | 44.2% (inactive)
COc1cccc(/C=C/c2ccc3ccccc3n2)c1OC(C)=O | 37.3% (inactive)
Cc1ccccc1S(=O)(=O)N1[C@@H](c2cccc(Cl)c2)C(C(=O)O)=CC[C@H]1c1ccc(Cl)cc1 | 87.4% (active)
COCCCNC(=S)NC(=O)c1ccc([N+](=O)[O-])cc1 | 50.2% (inactive)
COc1ccc2sc(-c3ccc(N(C)C)cc3)c(C#CCO)c2c1 | 62.2% (active)
COc1ccc(CCNC(=O)/C(C#N)=C2\N=C(NC(=O)c3cccs3)c3ccccc32)cc1 | 19.5% (inactive)
COCCNC(=O)Nc1ccc2nc(-c3ccco3)c(-c3ccco3)nc2c1 | 32.4% (inactive)
CC(C)(C)NC(=O)Cn1cnc2cc([N+](=O)[O-])ccc2c1=O | 43.3% (inactive)
O=C(c1ccncc1)c1ccc([N+](=O)[O-])cc1 | 53.2% (inactive)
O=C(Cc1ccccc1)N1CCN(S(=O)(=O)c2ccc([N+](=O)[O-])cc2)CC1 | 61.2% (active)
Cc1cccc(NS(=O)(=O)c2cccc(C(=O)NNC(=O)c3ccccc3O)c2)c1 | 30.5% (inactive)

SMILES | inhibition
O=C(Nc1nnc(C2=COCCO2)o1)c1ccc([N+](=O)[O-])s1 | 49.7% (inactive)
COc1cc(C(=S)N2CCOCC2)cc(OC)c1OC(=O)c1ccc([N+](=O)[O-])cc1[N+](=O)[O-] | 88.1% (active)
CN1CCN(/N=C/c2ccc(-c3ccc([N+](=O)[O-])cc3)o2)CC1 | 26.4% (inactive)
O=C(Nc1ccc2sc3ccccc3c(=O)c2c1)c1ccccc1Cl | 95.8% (active)
COc1ccc2oc(=O)c(C(=O)NCc3ccccn3)cc2c1 | 35.8% (inactive)
c1ccc(-c2nc(NCc3ccco3)c3ccccc3n2)cc1 | 64% (active)
COc1cc(OC)c(NC(=O)c2ccc(Br)o2)cc1Cl | 66.4% (active)
Cc1ccc(Nc2nc(CSc3nnnn3-c3ccccc3)cc(=O)[nH]2)cc1 | 22.3% (inactive)
O=C(N/N=C/c1sc(N2CCCCC2)nc1-c1cccs1)c1cccnc1 | 89.2% (active)
COc1cccc(N=c2oc3c(C)ncc(CO)c3cc2C(N)=O)c1 | 51.7% (inactive)
CC(C)(C)NC(=O)CN(C(=O)c1csnn1)c1ccccc1-c1ccccc1 | 55.5% (active)
O=C(Oc1ccccc1C(=S)N1CCCCC1)c1cc([N+](=O)[O-])cc([N+](=O)[O-])c1 | 35.2% (inactive)
Cc1c(/C=N\NC(=O)c2cc3ccccc3o2)c2ccccc2n1C | 83.1% (active)
COc1ccc(S(=O)(=O)NC(C)c2ccccc2)cc1C(=O)N1CCCCC1 (stereo unspecified) | 72.9% (active)
CN(C(=O)CSc1nnc(-c2n[nH]c3ccccc23)o1)c1ccccc1 | 35% (inactive)
N#Cc1nc(-c2cccc3ccccc23)oc1N | 60.8% (active)
Cn1cnnc1Sc1ccc(S(C)(=O)=O)cc1[N+](=O)[O-] | 42.5% (inactive)
CCOc1ccc(CCNC(=O)C(CC)n2nc(C)n3c(cc4sccc43)c2=O)cc1OCC (stereo unspecified) | 81.6% (active)
Cn1c(N)c(C(=O)COC(=O)c2ccc3ccccc3c2)c(=O)n(C)c1=O | 63.3% (active)
Nc1[nH][nH]c(=O)c1N=Nc1ccc2c(c1)OCO2 | 34.5% (inactive)
